# Target: Solute carrier family 2, facilitated glucose transporter member 1 (Homo sapiens) (UniProt P11166)
# Test: ST_JUDE_LEISH: Cytotoxicity at 2uM final concentration against transgenic Leishmania Mexicana promastigotes LmGLUT1 that are glucose transport deficient and complemented with the human glucose transporter GLUT1. Activity is measured by DNA content using SYBR green in vitro
# Format: functional
# Chain of Solute carrier family 2, facilitated glucose transporter member 1 (Homo sapiens) (P11166 whole entry): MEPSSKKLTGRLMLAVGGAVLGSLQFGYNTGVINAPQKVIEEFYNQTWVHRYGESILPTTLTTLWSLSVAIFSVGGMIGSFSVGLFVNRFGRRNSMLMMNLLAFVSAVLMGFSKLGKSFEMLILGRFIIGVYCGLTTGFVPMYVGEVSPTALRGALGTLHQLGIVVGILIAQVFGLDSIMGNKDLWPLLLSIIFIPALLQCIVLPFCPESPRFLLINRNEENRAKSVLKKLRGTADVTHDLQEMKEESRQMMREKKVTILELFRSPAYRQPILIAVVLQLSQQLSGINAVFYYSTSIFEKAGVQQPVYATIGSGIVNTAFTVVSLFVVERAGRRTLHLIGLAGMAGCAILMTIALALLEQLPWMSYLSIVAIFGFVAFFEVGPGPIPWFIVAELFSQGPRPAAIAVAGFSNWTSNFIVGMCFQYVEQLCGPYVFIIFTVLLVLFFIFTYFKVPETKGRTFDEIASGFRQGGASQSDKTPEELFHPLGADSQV
row,SMILES,inhibition [%]
1,Fc1ccccc1C=NNc1ccnc2cc(Cl)ccc12,5.84
2,N#Cc1ccc(-c2ccc(C(=O)NCCCCN3CCC(n4cnc5ccccc54)CC3)cc2)cc1,3.46
3,COC(=O)Cn1c(C2CCN(CC3CCN(C(=O)/C=C/c4ccc(Cl)c(Cl)c4)CC3)CC2)nc2ccccc21,3.09
4,c1ccc(-c2[nH]c3ccccc3c2CN2CCC(N3CCCCC3)CC2)nc1,-2.72
5,Cc1ccc(CNC(=O)c2ccc(CN3CCCN(Cc4ccsc4)CC3)cc2)cc1,1.42
6,CC(C)CCN1CCC(Oc2ccc(NC(=O)c3ccc(F)cc3)cc2Cl)CC1,-2.57
7,O=C(/C=C/c1ccc(Cl)c(Cl)c1)NCCCCCN1CCC(NC(=O)c2ccc(F)cc2)CC1,6.17
8,O=C(Nc1ccc(Cl)cc1)Nc1cccc(-c2ccc(-c3nc4ccccc4[nH]3)cc2)c1,2.09
9,CS(=O)(=O)CCNCc1nc(-c2ccc3c(Nc4ccc(Oc5ccccn5)cc4)ccnc3c2)cs1,5.17
10,O=C(NC1CCCCC1)c1ccc(O)c(-c2cccc(C(F)(F)F)c2)c1,2.06
11,Cc1[nH]c(C)c(-c2ccc(-c3ccccc3F)nc2)c(=O)c1Br,2.19
12,O=C(NCCN1CCOCC1)c1csc(C2CCCN(C(=O)c3ccc(O)c(-c4cc(Cl)cc(Cl)c4)c3)C2)n1 (stereo not given),8.92
13,COc1ccc2nccc(NC(=O)N3CCC(NCc4cc5c(F)ccc(F)c5[nH]4)CC3)c2n1,16.9
14,CN(Cc1cccc(F)c1)C1CCCN(c2cc(NC(=O)c3ccccc3)ccn2)C1 (stereo not given),4.12
15,O=C(CCCc1ccccc1)Nc1cccc(N2CCC(N3CCN(c4ccccc4O)CC3)CC2)c1,11.8
